The text below walks through data of PubChem BioAssay (NCI).

Test in all cases: NCI-60 one-dose screen, 48 h (100 = growth as untreated, 0 = no growth, -100 = all killed)
Details in all cases: 10 µM

Experiment [1] relates to DU-145 prostate.
Experiment [2] has as its system K-562 leukemia.
The subject of experiment [3] is MALME-3M melanoma.
Experiment [4] concerns MDA-MB-231 breast.
Experiment [5] has as its system RXF 393 renal.
In experiment [6] the test system is SF-268 CNS.
The test system of experiment [7] is SF-295 CNS.
In experiment [8] the test system is SF-539 CNS.
The subject of experiment [9] is UACC-257 melanoma.
Experiment [10] deals with M14 melanoma.
Experiment [11] has as its system HCT-15 colon.
In experiment [12] the test system is HT29 colon.
The subject of experiment [13] is SNB-75 CNS.
Experiment [14] deals with SNB-19 CNS.
Experiment [15] deals with U251 CNS.
Experiment [16] relates to PC-3 prostate.
The test system of experiment [17] is SK-MEL-5 melanoma.
In experiment [18] the test system is UACC-62 melanoma.
Experiment [19] deals with LOX IMVI melanoma.
Experiment [20] concerns SK-MEL-28 melanoma.

About 83,000 compounds went through this panel and 20% of them were active in at least one assay; those are over-represented in the sample as a whole.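 Step 1: grow cells in 96-well plates. Step 2: add test compound at a single concentration. Step 3: incubate 48 h. Step 4: record percent growth.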 A number with no mark means an inactive call. The source made the active and inactive calls. Rule for the calls: active = growth percent below 10; inactive = the rest.

For `COc1ccc(Nc2cnc3cc(NS(=O)(=O)c4ccc(C)cc4)ccc3n2)cc1`, the growth is 102% in experiment [1]; 24.2% in experiment [2]; 74.1% in [3]; 67.6% in experiment [4]; 100% in experiment [5]; 88.1% in experiment [6]. The growth in experiment [7] was 75%; in experiment [8] it was 80.9%; in [9] it was 73.3%; in experiment [10] it was 75.8%; in experiment [11], 59.8%; in [12], 45.1%. In addition, the growth was 61.7% in experiment [13]; 83% in [14]; 77.9% in [15]; 101% in [16]; 77.4% in experiment [17]; 65.3% in [18]. Besides, the growth in experiment [19] was 87%; in experiment [20] it was 81.1%.
With `S=C(SSC(=S)N(c1ccccc1)c1ccccc1)N(c1ccccc1)c1ccccc1`, the growth was 109% in experiment [1]; 104% in experiment [2]; 99% in experiment [3]; 114% in experiment [4]; 111% in experiment [5]; 97.8% in [6]. Also, the growth is 102% in experiment [7]; 109% in experiment [8]; 81.7% in [9]; 101% in experiment [10]; 103% in [11]; 96.6% in [12]. Besides, the growth is 100% in [13]; 99.4% in experiment [14]; 87.9% in [15]; 81.9% in experiment [16]; 102% in [17]; 103% in experiment [18]. Besides, the growth in [19] is 95.2%; in experiment [20], 111%.
`COc1ccc(/C=C2\CCCC3C2=Nc2ccccc2NC3c2ccc(OC)cc2)cc1` (stereo not given): the growth was 101% in experiment [1]; 50.9% in experiment [2]; 94.3% in experiment [3]; 82.4% in experiment [4]; 99.9% in [5]; 102% in [6]. The growth in experiment [7] was 89.8%; in experiment [8], 135%; in experiment [9], 81.9%; in experiment [10], 71.1%; in experiment [11] it was 93.9%; in experiment [12], 74.8%. Besides, the growth in experiment [13] is 101%; in experiment [14], 92%; in experiment [15], 80.9%; in experiment [16], 86.9%; in experiment [17] it was 88.5%; in [18] it was 68%. For the same molecule, the growth in [19] was 57.4%; in [20], 98.3%.
Consider `COc1ccc(NC(=O)C2CC3C=CC2C3)c([N+](=O)[O-])c1` (stereo not given), for which the growth in experiment [1] is 110%; in [2], 88.9%; in [3], 116%; in experiment [4] it was 93.3%; in experiment [5] it was 99.8%; in [6], 102%. The growth is 95.5% in experiment [7]; 98.6% in experiment [8]; 98.1% in experiment [9]; 130% in experiment [10]; 97.1% in [11]; 101% in experiment [12]. The growth in [13] was 91.2%; in [14] it was 91.9%; in experiment [15] it was 98.4%; in experiment [16], 94.9%; in [17], 96%; in [18], 96.5%. The growth is 95.3% in experiment [19] and 98.1% in experiment [20].
As for `CCOC(=O)N/N=C/c1ccc(OC)c(OC)c1`, the growth in [1] was 118%; in [2] it was 99.9%; in [3] it was 132%; in [4], 106%; in experiment [5] it was 101%; in [6], 127%. Further, the growth is 101% in [7]; 112% in experiment [8]; 106% in [9]; 113% in experiment [10]; 110% in experiment [11]; 104% in [12]. Moreover, the growth in experiment [13] is 106%; in experiment [14], 104%; in [15] it was 100%; in [16] it was 104%; in experiment [17] it was 101%; in experiment [18], 98.7%. The growth was 102% in [19] and 107% in experiment [20].
Consider `CC(CN(C)C)Oc1ccc(OC(C)CN(C)C)c2c1C(=O)c1ccccc1C2=O` (stereo not given), for which the growth in experiment [1] is 46.1%; in experiment [2], 24.5%; in experiment [3], 67.6%; in [4] it was 40.9%; in experiment [5] it was 59.2%; in experiment [6] it was 47.8%. Further, the growth in experiment [7] was 48.2%; in experiment [8], 51%; in experiment [9], 72.8%; in experiment [10] it was 56.6%; in [11] it was 88.2%; in experiment [12], 20.8%. Also, the growth in [13] was 54.9%; in experiment [14], 37.2%; in experiment [15], 30.1%; in experiment [16], 38.3%; in experiment [17], 69.1%; in experiment [18], 68%. Further, the growth was 27.4% in [19] and 96% in experiment [20].
Consider `COc1cc(C)ccc1Oc1nc(Nc2ccc(N3CCOCC3)cc2)ncc1NC(=O)Nc1cc(C(F)(F)F)cc(C(F)(F)F)c1`, for which the growth in experiment [1] was 23.3%; in experiment [2], 40.3%; in [3], 108%; in experiment [4] it was 51.5%; in experiment [5], -27.6% (active); in experiment [6], 49.7%. The growth is 60.2% in experiment [7]; 65.6% in experiment [8]; 84.3% in experiment [9]; 73% in experiment [10]; 66.6% in [11]; 63.8% in experiment [12]. For the same molecule, the growth in experiment [13] was 65.9%; in experiment [14], 61.4%; in experiment [15] it was 53.1%; in experiment [16], 38.1%; in experiment [17], 82.6%; in experiment [18] it was 82.6%. In addition, the growth is 47.1% in experiment [19] and 94% in experiment [20].
Regarding `C=CCn1c(SCC(=O)Nc2ccc(C(=O)/C=C/c3ccc(Cl)cc3)cc2)nnc1-c1cc(-c2ccccc2)nc2ccccc12`, the growth in experiment [1] was 95.6%; in experiment [2], 27.6%; in experiment [3], 87.1%; in experiment [4], 58.3%; in experiment [5] it was 63.9%; in experiment [6] it was 76%. The growth in experiment [7] was 102%; in experiment [8], 69.8%; in [9] it was 93.4%; in experiment [10] it was 76.3%; in experiment [11], 8.31% (active); in experiment [12], 40.9%. For the same molecule, the growth in experiment [13] is 59.8%; in experiment [14] it was 66.9%; in [15] it was 48.1%; in experiment [16] it was 70.4%; in experiment [17], 87.1%; in [18], 59.9%. In addition, the growth is -82.4% (active) in [19] and 99.7% in [20].
